Experimental data reported in PubChem BioAssay (NCI).
Compounds without any hit were thinned out: in the full panel of roughly 79,000, 15% have a hit. Values without a mark were called inactive. Active and inactive are the calls of the source. Cut-off read from the data, not from the text of the source: active = growth inhibition above about 70%; inactive = the rest.

Key:
[1] = NCI Yeast Anticancer Drug Screen. Data for the rad50 strain (AID 155);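 note: 0% = growth of vehicle-only cultures of the same strain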; details: S. cerevisiae rad50 strain growth inhibition; at 50.0 µM; active compounds read high
In short: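 Vehicle-treated cultures provide the reference for the growth inhibition reported for compound-exposed, repair-deficient yeast.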

[2] = NCI Yeast Anticancer Drug Screen. Data for the mec2-1 strain (AID 157); details: S. cerevisiae mec2-1 strain, at 50.0 µM, active compounds read high
In short: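 Yeast mec2-1 mutant treated with compound. Readout: growth inhibition vs vehicle controls.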

[3] = NCI Yeast Anticancer Drug Screen. Data for the sgs1 mgt1 strain (AID 161);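 note: 0% = growth of cultures given vehicle only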; details: S. cerevisiae sgs1 mgt1 strain, at 50.0 µM, active compounds read high
In short: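 Read-out: growth inhibition vs vehicle controls. Cells: mutant yeast strain deficient in DNA damage repair.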

[4] = NCI Yeast Anticancer Drug Screen. Data for the cln2 rad14 strain (AID 165);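 note: 0% = growth equal to vehicle treated cultures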; details: S. cerevisiae cln2 rad14 strain, at 50.0 µM, active compounds read high
In short: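 cln2 rad14 yeast strain; compound exposure; growth inhibition read vs vehicle controls.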

[5] = NCI Yeast Anticancer Drug Screen. Data for the bub3 strain (AID 167); details: S. cerevisiae bub3 mutant strain, at 50.0 µM, active compounds read high
In short: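 Mutant yeast screening strain plus compound; vehicle-treated cultures serve as the 0% inhibition reference.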

[6] = NCI Yeast Anticancer Drug Screen. Data for the mlh1 rad18 strain (AID 175); details: S. cerevisiae mlh1 rad18 strain growth inhibition; at 50.0 µM; active compounds read high
In short: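 Yeast w/ defined DNA-repair lesions; compound exposure; growth vs vehicle controls → % inhibition.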

Row | Structure (SMILES) | growth inhibition [1] | growth inhibition [2] | growth inhibition [3] | growth inhibition [4] | growth inhibition [5] | growth inhibition [6]
1 | CC1C(C)C1(c1ccccc1)C(C)(C)O (stereo not drawn) | 8.55% | 1.1% | 1.3% | 16.9% | -24.1% | -3.45%
2 | Nc1ccc(N=Nc2ccccc2)c(N)c1 | 29.5% | 19.6% | 27% | -52.1% | 8.55% | 28.6%
3 | COc1onc(C)c1CC(=O)O | 2.7% | 1.2% | -7.3% | -32.1% | -8.65% | 2.75%
4 | COc1coc(/C=C/C(=O)c2ccc(O)c(O)c2)cc1=O | -11.9% | 12.7% | 10.3% | -11.8% | -6.25% | -32.5%
5 | Brc1ccccc1/C=N\N=C\c1ccccc1Br | 12.9% | 2.5% | 12.2% | -5.25% | -6.4% | 5.35%
6 | O.[Cl][Pt].[NH-]CC[S-] | -9.5% | 4% | 12.3% | -9.6% | 1.3% | -2%
7 | CC(C)=CCNc1ncnc2c1ncn2CCC(=O)OC(C)(C)C | -9.75% | -3.2% | -3.7% | -15.9% | 10.1% | 1.55%
8 | O=c1c(CN(CCO)CCO)c(-c2ccccc2)sc2ccccc12 | -3.45% | -24.6% | -28.1% | 13.1% | -13.8% | 14.7%
9 | COc1ccccc1N=Nc1c(O)n(-c2ccccc2OC)c(=S)n(-c2ccc(I)cc2)c1=O | 96% (active) | 96.2% (active) | 96% (active) | 92.8% (active) | 95.2% (active) | 96.7% (active)
10 | O=C1OC(c2cccc(Cl)c2)=N/C1=C\c1ccccc1 | 13.9% | 2.85% | 13.5% | 14.8% | 10.9% | -5.05%
11 | O=C(CC(=O)c1cccc([N+](=O)[O-])c1)C(=O)Nc1ccccc1 | -30.5% | -28.8% | 14.7% | 11.1% | -8.05% | -5.55%
12 | Cc1ccc(S(=O)(=O)N/N=C(\C(=O)Nc2cccc([N+](=O)[O-])c2)c2nc3ccc([N+](=O)[O-])cc3[nH]c2=O)cc1 | -3% | -6% | 3.65% | 7.4% | -3.1% | 2.2%
13 | Cc1cc(C)c(C)c(CC(C)(COS(C)(=O)=O)COS(C)(=O)=O)c1C | 8.6% | 11% | 27.1% | 39.2% | 5.85% | 28.1%
14 | CCc1cccc(CC)c1NC(=O)c1ccccc1Cl | 7.9% | 24.6% | 31.3% | 0.8% | 26.1% | 26.8%
15 | COc1ccc(OC(=O)Nc2ccc(OC)cc2Cl)cc1 | 3% | 5.75% | 7.05% | 12.6% | 24.7% | 7.7%
16 | C/C(CC(=O)Nc1cccc(Cl)c1C)=N\N=C(N)N | -10.2% | -27.6% | -15.2% | 19.4% | -23% | -8.9%
17 | Cn1c(=O)c2c(ncn2CCCCn2ccnc2[N+](=O)[O-])n(C)c1=O | -30.1% | -3.95% | -14.9% | 7.3% | -1.25% | -5.35%
18 | CCOC(=O)COc1c(C)cccc1Cl | 4.2% | 0.6% | -0.25% | -28.9% | -23.6% | -24.6%
19 | CCOP(=O)(OCCN(C)C)C(c1ccccc1)c1ccccc1 (stereo not drawn) | 19.9% | -3.85% | -10.8% | -6.25% | -9.75% | 34.6%

Row | Structure (SMILES) | growth inhibition [1] | growth inhibition [2] | growth inhibition [3] | growth inhibition [4] | growth inhibition [5] | growth inhibition [6]
20 | Nc1ccc(F)c(Cl)c1 | 0.85% | -16.4% | 10.7% | -17.9% | -4.25% | 14.7%
21 | Cc1ccc2ccccc2[n+]1CC(=O)c1ccc2c(c1)OCO2 | -3% | -23.2% | -0.6% | 3.85% | -10.7% | 10.7%
22 | COc1nc(NC2OC(CO)C(O)C(O)C2O)c(C=O)c(=O)n1C (stereo not drawn) | 2.45% | -6.55% | -16.1% | 9.9% | -7.3% | -7.4%
23 | COc1cc(C(C#N)NNC(=O)c2ccccc2O)ccc1O (stereo not drawn) | 34.4% | 42.8% | 44.7% | 17.6% | 66.2% | 38%
24 | Nc1nc(N)c2c(n1)Nc1ccc(Cl)nc1S2 | 94.2% (active) | 69.3% | 89.1% (active) | 52.2% | 81.1% (active) | 93.8% (active)
25 | O=P(O)(O)c1ccccc1Br | -13.1% | -17.2% | 4.85% | -15.8% | 2.3% | 3.2%
26 | CCOC(=O)c1ccc(Nc2nc3ccc(C(F)(F)F)cc3nc2C(=O)OCC)cc1 | -24.6% | 3% | -11.9% | -12.9% | -6.2% | -12.2%
27 | N#Cc1ccc(NN=NCCOCCCl)cc1 | 18.3% | 26.6% | 17.9% | 34.9% | 27.1% | 23.6%
28 | CCCC(C)C(=O)OCCOC (stereo not drawn) | 2.85% | -5.3% | -2.95% | -19.1% | 4.45% | 0%
29 | O=C(CNCc1ccccc1)NC(Cc1ccccc1)c1ccccc1 (stereo not drawn) | 8.15% | -14.3% | 0.35% | 16.9% | 13.4% | 20.9%
30 | Cc1ccc(Sc2cccc3c2C(=O)c2c(Sc4ccc(C)cc4)cccc2C3=O)cc1 | -18.9% | 9.05% | -24.5% | -12.4% | -2.7% | -11.3%
31 | N#CC(NCc1ccccc1)c1ccccc1 (stereo not drawn) | 67.7% | 43% | 14.3% | -17.1% | 22.2% | 19.8%
32 | CCCCCCn1ncc(=O)[nH]c1=O | 4.2% | -6.7% | 2.75% | -40.8% | 6.6% | 8.9%
33 | O=c1c(Cl)c(N2CCCCC2)cnn1-c1ccccc1 | 20.8% | 14.2% | 16.6% | 7.6% | 14.1% | 19.4%
34 | COc1cc(NS(=O)(=O)c2ccc(N)cc2)c2ncccc2c1 | 1.2% | 22.8% | 8.8% | -17.1% | 4.5% | 2.95%
35 | CC(=O)NC(Cc1ccccc1)c1ccccc1 (stereo not drawn) | 17.1% | -8.2% | 11.1% | 12.8% | 21.6% | 10.8%
36 | CC(=O)N(C(C)=O)n1c(-c2ccccc2)n[nH]c1=O | -7.55% | -17.9% | -14.3% | 13.1% | -10.1% | 2.45%
37 | CC(C)C(CC(=O)O)C(=O)O (stereo not drawn) | 3.8% | -1.35% | 10.2% | -8% | 3.95% | 4.65%
38 | CC(=O)NC(c1ccc(Cl)cc1)(c1ccc(Cl)cc1)C(Cl)(Cl)Cl | -18.6% | -35% | -7.4% | 8.5% | 10.4% | -3.25%
